The values that follow come from the supplement of paper PMC10981050.

Structures can show the parent of a compound that is named as a salt.

For this assay, the system named is MARIMO. As to the kind of experiment: cell viability relative to vehicle control; higher = less cytotoxic. The settings on record: 10 µM; SRSF2 genotype: SRSF2 wt/wt. Summed up: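 CRISPR-edited SRSF2 P95 mutant and isogenic wild-type clones of four leukaemia lines were screened against Selleck bioactive, kinase and epigenetic probe libraries, with identity-inconsistent compounds removed. Compounds were acoustically dispensed into 384-well plates at a single 10 µM dose, with 2000 cells in 50 µL medium per well. After 48 h, supernatant was removed and CellTiter-Glo luminescence was read. Viability was expressed as percent of the on-plate DMSO vehicle control, analysed in Genedata Screener.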
Turning to `OCC1OC(OC2OC(CO)C(O)C(O)C2O)C(O)C(O)C1O` [D-(+)-Trehalose Anhydrous], the cell viability (in general, a read-out of living cells in per cent, often relative to untreated cells) is 99.1%. The figure for `CCCCCCCCCCCCCCCCCC[N+](C)(C)C` [Trimethyloctadecylammonium bromide] is 16.6%; for `CC(C)c1cc(-c2ccc(F)c3ccccc23)nc(N)n1` it is 98.3%. Under `Cc1nc2n(c(=O)c1CCN1CCC(c3noc4cc(F)ccc34)CC1)CCCC2` [Risperidone (Risperdal)] stands 99.2%; under `Cc1[nH]c2ccccc2c1C1=C(NCCc2ccc(F)cc2)C(=O)N(C)C1=O`, 100%.

In the case of `Cc1nc(N)sc1-c1ccnc(Nc2ccc(N3CCOCC3)cc2)n1`, the cell viability turned out to be 44.3%. The figure for `CN(C)CCC(c1ccc(Br)cc1)c1ccccn1` (configuration not stated) [Brompheniramine hydrogen maleate] is 90.7%. With `C[S+](CC[C@H](N)C(=O)[O-])C[C@H]1O[C@@H](n2cnc3c(N)ncnc32)[C@H](O)[C@@H]1O` (some centres not stated) [Ademetionine disulfate tosylate], the cell viability is 110%. For the molecule `CNCc1cc(-c2ccccc2F)n(S(=O)(=O)c2cccnc2)c1` [Vonoprazan Fumarate (TAK-438)], the cell viability was 89.8%. The figure for `C=CC(=O)N1CC[C@@H](Oc2nc(Nc3ccc(N4CCC(N5CCN(C)CC5)CC4)cc3)c(C(N)=O)nc2CC)C1` [ASP8273 (Naquotinib)] is 29.7%; for `CC(=O)NC[C@H]1CN(c2ccc(N3CCOCC3)c(F)c2)C(=O)O1` [Linezolid (Zyvox)] it is 92.5%. The figure for `CC(C)=CCC[C@](C)(O[C@@H]1O[C@H](CO)[C@@H](O)[C@H](O)[C@H]1O)[C@H]1CC[C@]2(C)[C@@H]1[C@H](O)C[C@@H]1[C@@]3(C)CC[C@H](O)C(C)(C)[C@@H]3[C@@H](O[C@@H]3O[C@H](CO)[C@@H](O)[C@H](O)[C@H]3O[C@@H]3OC[C@@H](O)[C@H](O)[C@H]3O)C[C@]12C` [Notoginsenoside R1] is 104%; for `CC#CC(=O)Nc1ccc2ncnc(Nc3cccc(Br)c3)c2c1` it is 35.5%; for `Cc1cccc(C#Cc2ccccc2)n1` it is 94.5%.

As for `CO/N=C(\C(=O)N[C@@H]1C(=O)N2C(C(=O)O)=C(CSc3nnnn3C)CS[C@H]12)c1csc(N)n1` [Cefmenoxime hydrochloride], the cell viability is 97.1%. Take `CC1(C)CC(=O)c2c(C(F)(F)F)nn(-c3ccc(C(N)=O)c(N[C@H]4CC[C@H](O)CC4)c3)c2C1`: the cell viability was determined as 25.9%. Under `CC1(C)C=Cc2c(ccc3c2OC[C@@H](c2ccc(O)cc2O)C3)O1` [Glabridin] stands 92.5%; under `COc1cccc(-c2cc(NCc3ccc4c(c3)OCO4)nc(N)n2)c1` [Wnt agonist 1], 9.19%; under `CNC1CCC(N(Cc2cccc(-c3ccncc3)c2)C(=O)c2sc3ccccc3c2Cl)CC1` (configuration not stated) [Smoothened Agonist (SAG) HCl], 51.4%. Under `NCCCCCNCC12CC3CC(CC(C3)C1)C2` [IEM 1754 dihydrobroMide] stands 105%; under `NC(=S)c1ccncc1` [Thioisonicotinamide], 105%.

Take `C[C@@]1(F)[C@H](O)[C@@H](CO)O[C@H]1n1ccc(=O)[nH]c1=O` [2'-deoxy-2'-fluoro-2'-C-methyluridine]: the cell viability turned out to be 101%. The figure for `Nc1cccc2c1CN(C1CCC(=O)NC1=O)C2=O` (configuration not stated) [Lenalidomide (CC-5013)] is 101%. The figure for `Cc1ccccc1N1C(=O)c2cc(S(N)(=O)=O)c(Cl)cc2NC1C` (configuration not stated) [Metolazone (Zaroxolyn)] is 99.7%; for `CCC/C=C1\OC(=O)C2=C1CCC=C2` [Ligustilide] it is 65.6%.

Regarding `OC[C@@H](O)[C@@H](O)[C@H](O)[C@H](O)CO` [D-Mannitol (Osmitrol)], the cell viability was found to be 116%. Take `CN(C)CCCN1c2ccccc2Sc2ccc(Cl)cc21` [Chlorpromazine HCl]: the cell viability was determined as 44.1%.

For the molecule `CCOC(=O)c1ccc(C#Cc2ccc3c(c2)C(C)(C)CCS3)nc1` [Tazarotene (Avage)], the cell viability was found to be 40.8%.

As to `OC[C@H]1O[C@@H](OCCc2ccc(O)cc2)[C@H](O)[C@@H](O)[C@@H]1O` [Salidroside (Rhodioloside)], the cell viability was 104%. Consider `C=C[C@]1(C)C[C@@H](OC(=O)CSC(C)(C)CNC(=O)[C@H](N)C(C)C)[C@]2(C)[C@H](C)CC[C@]3(CCC(=O)[C@H]32)[C@@H](C)[C@@H]1O` [Valnemulin HCl], for which the cell viability came out at 74.9%. As to `CCS(=O)(=O)CCn1c([N+](=O)[O-])cnc1C` [Tinidazole], the cell viability was determined as 97.2%. Turning to `O=C(Cc1ccc(-c2ccc(OCCN3CCOCC3)cc2)cn1)NCc1ccccc1`, the cell viability was 9.4%.
